Source: PubChem BioAssay (National Center for Advancing Translational Sciences (NCATS))
In the library only some 21% were active in any assay of this set; here they are far more common.
Cycloheximide cs: affects cycloheximide protein synthesis inhibition readout, counter-screen; cell reporter, cycloheximide protein synthesis inhibition counterscreen; max response, %; 300,000 tested, 12% active; AID 2314; in the data active = max response mostly above about 13%, no sharp cut-off; inactive = mostly below about 14%; also: read at 38.3 µM for the half of the compounds with a filed dose; 0% is about no effect
Pf growth 48h: P. falciparum growth inhibition at 48 hours (one generation). Potency, µM (top dose mostly 28.7 µM), inactives show at the top dose activity change, negative = inhibition, actives largely listed as inhibitors. 310,000 tested, 5.9% active. P. falciparum luciferase growth in erythrocytes, 48 h; also: potency is read from the fitted curve at half-maximal effect; % is scaled to controls: 0 for no effect and ±100 for the full control effect
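First compound was added to culture medium, then infected red cells at 0.1% parasitemia and 2% hematocrit (final). After incubation at 37 C under 5% CO2, luciferase detection reagent was dispensed and light output recorded.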
Pf growth 96h: P. falciparum growth inhibition at 96 hours; P. falciparum luciferase reporter growth, 96 h; AID 504834; Potency, µM (series often up to 28.7 µM), for inactives: top-dose activity change, negative = inhibition, actives largely listed as inhibitors; 320,000 tested, 6.9% active; also: potency is read from the fitted curve at half-maximal effect; % is scaled to controls: 0 for no effect and ±100 for the full control effect
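Readout is luminescence from an integrated firefly luciferase in P. falciparum. Red cells, 2% hematocrit and 0.05% parasitemia final, were cultured with compound through two parasite generations (96 hours) at 37 C, 5% CO2.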
FBPA Giardia inh: blocks Giardia fructose-bisphosphate aldolase activity | A8B2U2 | purified Giardia FBPA | Potency, µM (highest dose often 59.6 µM), for inactives: top-dose activity, negative = inhibition, hits mostly inhibitors | 290,000 tested, 0.71% active; also: potency is read from the fitted curve at half-maximal effect; % is scaled to controls: 0 for no effect and ±100 for the full control effect; nearly all actives have a fitted effect of over 55% in size
Target sequence (A8B2U2 whole entry, looked up): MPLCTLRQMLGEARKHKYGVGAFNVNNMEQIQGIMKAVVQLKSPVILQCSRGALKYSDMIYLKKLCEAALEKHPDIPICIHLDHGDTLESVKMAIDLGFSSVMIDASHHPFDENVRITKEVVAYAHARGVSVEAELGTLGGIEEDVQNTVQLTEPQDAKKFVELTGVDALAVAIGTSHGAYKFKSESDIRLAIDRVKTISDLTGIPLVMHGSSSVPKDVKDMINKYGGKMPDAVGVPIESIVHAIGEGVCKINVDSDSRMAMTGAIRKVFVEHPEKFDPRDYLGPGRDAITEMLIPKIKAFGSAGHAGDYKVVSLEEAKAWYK
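Giardia FBPA (40 nM reagent) was preincubated 10 min at RT with compound (up to 57.5 uM final), then substrate plus GAPDH/TPI/NAD/arsenate coupling system with diaphorase/resazurin was added; resorufin fluorescence (525/598 nm) was read after 20 min.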
NS1 inh: inhibitors of influenza NS1 protein function | Potency, µM (doses to about 46.1 µM), inactives show at the highest dose activity, positive = more growth | AID 2326 | 270,000 tested, 0.4% active; calls by dose curve; also: potency is read from the fitted curve at half-maximal effect; actives are rising curves; nearly all actives have a fitted effect of over 50% in size
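OD600 was taken as the measure of yeast growth restored by compound in an NS1-expressing S. cerevisiae strain. Cells had been washed out of glucose medium and diluted 1:100 into galactose -URA medium, pH 6.0.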
Shiga toxin inh: blocks Shiga toxin action in Vero cells; 290,000 tested, 9.2% active; Vero cells, Shiga toxin protein synthesis inhibition reporter; inhibition, % at 38.7 µM; in the data active = inhibition mostly above about 28%, no sharp cut-off; inactive = mostly below about 43%; also: 0% is about no effect
Starred values were filed as active, the others as inactive; ? = inconclusive; / = no result given; [ ] = another dose, or the depositor's remark. Unless noted, calls follow the shape of the dose curve; as a rule, active = well fitted curve in the direction sought with a large enough effect; inconclusive = small, poorly fitted or top-dose-only effect, or another doubt; inactive = no such curve, though single readings can be large; an effect the other way counts as inactive or inconclusive.

SMILES	Cycloheximide cs	Pf growth 48h	Pf growth 96h	FBPA Giardia inh	NS1 inh	Shiga toxin inh
C(=N\Nc1nc(-c2cccnc2)nc2ccccc12)/c1ccccc1	23.4*	?	-22.4%	-13.1%	12.5%	49.5*
COc1ccc(C2CC(c3ccc4ccccc4c3OC(C)=O)=NN2C(C)=O)cc1 (configuration not stated)	24.5*	?	21.0%	-1.0%	3.4%	59.5*
COc1ccc2cc(C#N)c(=O)oc2c1	-5.5	/	/	1.6%	/	-4.3
COc1ccc(-c2noc(C3CCCN(S(=O)(=O)c4cccc(Cl)c4C)C3)n2)cc1OC (configuration not stated)	5.7	13.1µM*	?	-1.4%	7.0%	8.0
CCN(CC)c1ccc(NC(=S)NC(=O)c2ccco2)cc1	37.8*	?	37.1%	-15.1%	0.1%	60.6*
O=C(NC(=S)NCc1ccccc1)c1ccc2c(c1)OCO2	18.7*	43.0%	-4.6%	-3.9%	16.2%	-51.5
COc1ccc(C#CC2C=CC(Oc3cc(C)cc(C)c3)C(CO)O2)cc1 (configuration not stated)	/	/	/	-0.1%[12.9 µM]	/	/
O=C1NC(=O)N(Cc2ccccc2)C(=O)/C1=C/c1cnn(-c2ccccc2)c1	30.4*	39.1%	379.5%	8.3%	/	51.3*
COc1cc(C(=O)OC(C)C(=O)NC(=O)NC2CCCCC2)ccc1OC(F)F (configuration not stated)	/	-16.1%	17.4%	/	/	/
CC(=O)c1ccc(OCC(=O)OCc2cc(-c3ccco3)on2)cc1	/	-11.1%	-6.5%	/	/	/
Cn1cc(CN2CCC(n3nccc3NC(=O)C3CCCC3)CC2)cn1	-2.9	-1.5%	23.5%	/	-3.0%	-9.7
Cc1cccc(N(CC(=O)NCc2ccc3c(c2)OCO3)C(=O)CCC(=O)Nc2ccccn2)c1C	-0.9	5.86µM*	/	10.3%	-66.3%	-7.7
CCOC(=O)C1CCCN(C(=O)CN2C(=O)C(CC)Oc3ccc(C)cc32)C1 (configuration not stated)	-1.1	-12.3%	13.1µM*	3.7%	-3.4%	-3.2
COc1ccc2nc(N(CCN(C)C)C(=O)c3ccc4ccccc4c3)sc2c1	-2.6	20.3%	-11.9%	/	-27.8%	14.1
COc1ccccc1Nc1ccncc1[N+](=O)[O-]	-3.7	?	?	-7.3%	-3.1%	-3.5
COc1ccc(-c2cc(C(=O)NCCCn3ccnc3)no2)cc1OC	-2.2	6.1%	/	2.9%	7.7%	-9.2
O=C1[C@H]2[C@@H](c3ccc(F)cc3)N3C(=O)N(c4cccc(Br)c4)C(=O)[C@@]3(Cc3ccccc3)[C@H]2C(=O)N1C1CCCCC1	/	4.15µM*	?	/	/	/
CCN(CC)S(=O)(=O)c1ccc(O)c(C(=O)OCC(=O)N2c3ccccc3CC2C)c1 (configuration not stated)	-3.3	21.2%	49.9%	1.8%	0.8%	12.7
COCCNC(=O)C(=O)N/N=C(\C)CC(=O)Nc1ccc2c(c1)OCO2	11.8	0.0%	-15.8%	-11.8%	/	5.2
Clc1ccc(OC2CCN(Cc3nc(CC4CC4)no3)CC2)cc1	-0.5	12.8%	?	-2.9%	-5.9%	-1.8
CC(C)c1ccc(OCc2ccc(C(=O)N3CCCC3)o2)cc1	111.0*	0.7%	41.1%	-2.0%	-50.8%	154.8*
CCCNC(=O)CCCCn1c(=S)[nH]c2c([nH]c3ccc(OC)cc32)c1=O	-4.2	198.0%	-1.0%	8.3%	/	-15.8
CC1(C)Cc2ccccc2C(/C(C#N)=N/O)=N1	-3.3	-11.4%	?	?	/	11.9
Cc1c(-c2ccncc2)oc2ccc(Br)cc2c1=O	7.6	9.28µM*	?	3.5%	1.5%	27.1
Cc1ccc(OCCNC(=O)C2CC(=O)N(Cc3ccccc3)C2)cc1 (configuration not stated)	/	-25.9%	?	/	/	/
SMILES	Cycloheximide cs	Pf growth 48h	Pf growth 96h	FBPA Giardia inh	NS1 inh	Shiga toxin inh
COc1cccc(-c2cc(C(=O)NCCCn3ccnc3)no2)c1	23.0*	79.0%	?	-6.6%	0.1%	102.5*
C/C(=N/Nc1ncc(Br)cn1)c1ccc([N+](=O)[O-])cc1	2.3	-2.1%	305.3%	-16.8%	-4.8%	/
COc1ccc2c(c1)C1(Nc3ccccc3C(=O)N1c1ccccc1)C(=O)N2 (configuration not stated)	1.8	?	-14.2%	-7.0%	-8.6%	-1.5
Cc1ccc(C(=O)N(CC(C)C)c2nc3ccccc3s2)o1	1.5	-24.5%	-10.0%	0.1%	-7.3%	4.6
COc1cccc(-c2cc(C(=O)N3CCN(C(c4ccccc4)c4ccccc4)CC3)no2)c1	20.7	8.28µM*	1.47µM*	1.8%	6.1%	22.0
Cc1cccc(C)c1NC(=S)NC(=O)CCc1ccccc1	-2.1	?	?	/	-2.6%	0.9
Nc1nc2ccc(C(=O)N3CCCCC3)cc2s1	-2.1	11.9%	4.15µM*	/	2.8%	-1.8
COc1ccc(COC(=O)N/N=C2/C[C@@H](O)[C@@H](O)[C@@H]3[C@@H]4C(=O)N(C[C@@H]5CCCO5)C(=O)[C@H]4CC[C@@H]23)cc1	/	/	/	2.8%[12.9 µM]	/	/
O=C(NCc1cccnc1)C(=O)Nc1ccc2c(c1)OCO2	18.1*	54.7%	?	2.6%	/	28.0
COc1cccc(NC(=O)C2C3CC4OC(=O)C2C4C3)c1 (configuration not stated)	-2.7	-3.1%	20.1%	1.1%	12.8%	-8.0
CN(C)C(=O)OCc1c(-c2ccccc2)ncc2ccccc12	/	0.4%	?	/	/	/
COc1cccc(-c2cc3c(-n4cccc4)ncnc3o2)c1	11.7	49.7%	-0.9%	-2.6%	6.7%	43.1*
Cc1cc(CN2CCC(n3nccc3NC(=O)c3ccccc3C)CC2)n[nH]1	-2.1	10.4%	?	-1.4%	1.7%	-4.4
CSc1ccc(Cl)c(C(=O)OCC(=O)N2CCOCC2)c1	-2.3	29.5%	12.2%	3.3%	-7.9%	24.3
CC1=C2C(=O)C3C(CC=C4C[C@@H](O)CC[C@@]43C)[C@@H]2CC[C@]12O[C@@H]1C[C@H](C)CN[C@H]1C2C (some centres not stated)	-8.1	/	/	1.6%	/	-3.0
